According to the supplement of paper PMC7057948, “A genome-wide approach for identification and characterisation of metabolite-inducible systems” (Nature Communications, 2020):

Key:
Experiment in all cases: relative induction of RFP reporter vs primary effector (background-corrected); higher = stronger activation of the biosensor
Settings in all cases: inducer concentration 5 mM; 6 h; Cupriavidus necator H16; minimal medium + 0.4% gluconate
[1] = system: AcoR/P_H16_RS19445 acetoin biosensor (pEH052)
Procedure: (§1)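 C. necator H16 strains, each carrying one of 21 transcription factor/inducible promoter–mRFP biosensor plasmids, were grown in minimal medium in 96-well plates (robotic platform). Each was exposed to 46 structurally or metabolically related compounds at 5 mM at 30 °C. OD-normalised RFP fluorescence was read 6 h later and expressed as relative induction (%) = 100 × (FL compound − FL uninduced)/(FL primary inducer − FL uninduced); mean of n=4.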

[2] = system: AraC/P_araBAD L-arabinose biosensor (pEH176)
Procedure: as §1

[3] = system: BenM/P_H16_RS09790 benzoate biosensor (pEH148)
Procedure: as §1

[4] = system: FdsR/P_H16_RS03165 formate biosensor (pEH134)
Procedure: as §1

[5] = system: GabR/P_H16_RS23655 GABA biosensor (pEH256)
Procedure: as §1

[6] = system: HpdR/P_H16_RS18295 3-hydroxypropanoate biosensor (pEH010)
Procedure: as §1

[7] = system: KynR/P_H16_RS14030 L-kynurenine biosensor (pEH136)
Procedure: as §1

[8] = system: NahR/P_H16_RS08125 salicylate biosensor (pEH042)
Procedure: as §1

[9] = system: OapR/P_H16_RS01330 beta-alanine biosensor (pEH147)
Procedure: as §1

[10] = system: PcaQ/P_H16_RS30145 3,4-dihydroxybenzoate biosensor (pEH161)
Procedure: as §1

[11] = system: PhgR/P_H16_RS05530 phenylglyoxylate biosensor (pEH155)
Procedure: as §1

[12] = system: PhhR/P_H16_RS18365 L-phenylalanine biosensor (pEH137)
Procedure: as §1

[13] = system: SauR/P_H16_RS13695 sulfonatoacetate biosensor (pEH157)
Procedure: as §1

[14] = system: TtdR/P_H16_RS10665 tartrate biosensor (pEH083)
Procedure: as §1

[15] = system: XdhR/P_H16_RS05055 xanthine biosensor (pEH154)
Procedure: as §1

[16] = system: heterologous inducible system pEH002 (rhamnose/acrylate/cumate/itaconate set)
Procedure: as §1

[17] = system: heterologous inducible system pEH020 (rhamnose/acrylate/cumate/itaconate set)
Procedure: as §1

[18] = system: heterologous inducible system pEH040 (rhamnose/acrylate/cumate/itaconate set)
Procedure: as §1

[19] = system: heterologous inducible system pEH086 (rhamnose/acrylate/cumate/itaconate set)
Procedure: as §1

[20] = system: BadR/P_H16_RS27200 cyclohexanecarboxylate biosensor (pEH159)
Procedure: as §1
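Also: RFP excited at 585 nm with emission read at 620 nm, culture medium blanks subtracted from fluorescence and absorbance prior to normalisation.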

Compound	relative induction of RFP reporter [1] [%]	relative induction of RFP reporter [2] [%]	relative induction of RFP reporter [3] [%]	relative induction of RFP reporter [4] [%]	relative induction of RFP reporter [5] [%]	relative induction of RFP reporter [6] [%]	relative induction of RFP reporter [7] [%]	relative induction of RFP reporter [8] [%]	relative induction of RFP reporter [9] [%]	relative induction of RFP reporter [10] [%]	relative induction of RFP reporter [11] [%]	relative induction of RFP reporter [12] [%]	relative induction of RFP reporter [13] [%]	relative induction of RFP reporter [14] [%]	relative induction of RFP reporter [15] [%]	relative induction of RFP reporter [16] [%]	relative induction of RFP reporter [17] [%]	relative induction of RFP reporter [18] [%]	relative induction of RFP reporter [19] [%]	relative induction of RFP reporter [20] [%]
O=C(O)C1=C[C@@H](O)[C@@H](O)[C@H](O)C1 [shikimate]	0.0178	-0.00161	-0.000316	-2.48	-0.317	1.03	-0.0973	0.00146	0.246	2.49	-0.587	0.165	0.0792	-0.0735	-0.446	-0.00769	-0.782	-0.0558	0.188	
O=C(O)/C=C\C=C/C(=O)O [cis,cis-muconate]	-0.277	-0.0203	-0.00774	0.498	-1.92	0.114	0.571	0.022	0.13	-0.0137	-0.341	-0.13	-0.0287	0.125	-0.143	-0.00409	0.263	0.756	0.0837	-0.641
CCCC(=O)O [butyric acid]	-2.08	-0.0107	-0.0464	-1.59	-2.45	-0.186	-0.35	-0.000826	-0.94	0.636	-0.41	-0.461	0.0337	-0.384	-0.758	-0.00916	-1.33	-0.981	-0.0776	
C[C@H](O)C(=O)O [L-lactate]	29	-0.0302	-0.0365	1.58	-1.56	0.0155	-0.0815	0.00963	-0.633	-0.0469	-0.429	-0.296	-0.0258	0.33	-0.526	0.0108	-1.63	-1.88	-0.0751	0.636
